# Test results: PubChem BioAssay (NCATS)
# A number with no mark means an inactive call. Results filed as inconclusive are left out. Where a call stands in place of a potency, no number is given. Activity calls are given as the source filed them. Unless noted, calls come from the whole dose curve; as a rule, active = well fitted curve in the direction sought with a large enough effect; inconclusive = small, poorly fitted or top-dose-only effect, or another doubt; inactive = no such curve, though single readings can be large; an effect the other way counts as inactive or inconclusive.
# Experiments:
# [1] = biological target: Rap guanine nucleotide exchange factor 3 (Homo sapiens) (UniProt O95398); test: Confirmatory qHTS for antagonist of cAMP-regulated guanine nucleotide exchange factor 3 (EPAC1) (AID 1645880); note: nearly all actives have a fitted effect of over 55% in size
# Sequence of Rap guanine nucleotide exchange factor 3 (Homo sapiens) (O95398 whole entry, looked up): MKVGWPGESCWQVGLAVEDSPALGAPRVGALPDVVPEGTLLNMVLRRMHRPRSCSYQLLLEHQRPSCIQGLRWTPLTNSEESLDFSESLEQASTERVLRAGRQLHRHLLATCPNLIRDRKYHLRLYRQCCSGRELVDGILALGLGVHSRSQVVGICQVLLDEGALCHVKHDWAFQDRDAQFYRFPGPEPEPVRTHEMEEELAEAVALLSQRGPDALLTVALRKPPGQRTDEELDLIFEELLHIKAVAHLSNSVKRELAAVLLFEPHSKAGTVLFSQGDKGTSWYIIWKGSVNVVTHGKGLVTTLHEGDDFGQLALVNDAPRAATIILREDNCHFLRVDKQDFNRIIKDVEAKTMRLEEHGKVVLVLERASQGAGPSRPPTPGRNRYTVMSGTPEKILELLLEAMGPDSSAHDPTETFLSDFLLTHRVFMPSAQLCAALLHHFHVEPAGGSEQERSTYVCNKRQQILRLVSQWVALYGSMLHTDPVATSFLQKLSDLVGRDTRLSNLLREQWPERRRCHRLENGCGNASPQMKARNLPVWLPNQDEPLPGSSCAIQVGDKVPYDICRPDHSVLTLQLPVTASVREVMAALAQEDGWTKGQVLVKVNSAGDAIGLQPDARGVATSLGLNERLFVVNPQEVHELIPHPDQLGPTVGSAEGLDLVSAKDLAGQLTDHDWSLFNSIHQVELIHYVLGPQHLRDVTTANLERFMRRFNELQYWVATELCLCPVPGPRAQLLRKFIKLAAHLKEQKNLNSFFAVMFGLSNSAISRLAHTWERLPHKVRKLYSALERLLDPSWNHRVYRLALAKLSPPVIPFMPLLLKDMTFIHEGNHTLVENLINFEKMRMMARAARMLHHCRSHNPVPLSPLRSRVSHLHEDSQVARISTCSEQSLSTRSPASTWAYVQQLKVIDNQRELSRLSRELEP
# How it was run: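 Nucleotide exchange uses 100 nM EPAC1, 250 nM RAP1B-BODIPY-GDP and 50 uM GDP, with compounds in a concentration-titration series. After 5 min at room temperature, fluorescence (480 nm ex/540 nm em) is read every 5 min for 30 min. Data are normalized to control ATA and DMSO.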
# [2] = biological target: Cytochrome P450 2C9 (Homo sapiens) (UniProt P11712); test: qHTS Assay for Inhibitors and Substrates of Cytochrome P450 2C9 (AID 883); note: nearly all actives have a fitted effect of over 60% in size; note: potency is the fitted concentration of half-maximal effect
# Sequence of Cytochrome P450 2C9 (Homo sapiens) (P11712 whole entry, looked up): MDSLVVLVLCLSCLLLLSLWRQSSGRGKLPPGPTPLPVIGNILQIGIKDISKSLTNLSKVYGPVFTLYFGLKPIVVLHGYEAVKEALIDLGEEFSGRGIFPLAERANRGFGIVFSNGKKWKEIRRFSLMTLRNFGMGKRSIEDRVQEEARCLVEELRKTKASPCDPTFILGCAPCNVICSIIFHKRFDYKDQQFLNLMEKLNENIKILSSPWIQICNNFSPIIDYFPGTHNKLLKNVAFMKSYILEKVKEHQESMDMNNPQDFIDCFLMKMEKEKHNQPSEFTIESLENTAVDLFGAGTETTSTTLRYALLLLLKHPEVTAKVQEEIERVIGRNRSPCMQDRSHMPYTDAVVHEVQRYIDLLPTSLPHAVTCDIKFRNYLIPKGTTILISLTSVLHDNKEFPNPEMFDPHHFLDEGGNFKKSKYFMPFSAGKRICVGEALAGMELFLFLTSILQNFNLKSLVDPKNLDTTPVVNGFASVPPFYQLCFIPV
# How it was run: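 Signal: luciferase luminescence reporting luciferin produced by CYP2C9. Conditions: 10nM enzyme, Luciferin-H 100uM at KM, 25mM KPO4, 37C, 60 min NADPH-driven reaction. Reference: 57uM sulphaphenazole as 100% inhibition.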
# [3] = qHTS Assay for Identification of Small Molecule Agonists for Hypoxia Response Element Signaling Pathway (AID 914; active = well fitted activation curve with a large enough effect in the signal ratio, with a control signal flat, not every such curve was filed as active; the % refers to the signal ratio); conditions: ME-180 (cervical carcinoma) HRE-bla reporter, beta-lactamase ratio, CoCl2, 17 h; activation: active compounds read high
# How it was run: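 HRE-bla ME-180 cells, overnight plating in Opti-MEM with 0.5% dialyzed FBS; cpd titration + EC50 CoCl2, 17 h, 37 degrees Celsius; CCF4 2.5 h RT; 460/530 nm ratio; AC50.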
# [4] = Confirmation and Secondary Assay for Modulators of Hemoglobin Beta Chain Splicing at IVS2 654 locus (AID 910);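 note: HeLa cells stably carrying EGFP split by mutant beta-globin IVS2-654 intron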
# How it was run: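 HeLa cells stably expressing EGFP interrupted by β-globin IVS2-654 intron, seeded overnight in Opti-MEM/2% FCS, then treated 2 days at 37 °C. Restored splicing read as total peak GFP intensity per well by laser scanning cytometry (488 nm excitation, 500–520 nm emission); 500 nM antisense PNA as control.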
# [5] = Confirmation and Secondary Assay for Modulators of Hemoglobin Beta Chain Splicing at IVS2 705 locus (AID 930);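 note: HeLa cells stably expressing the EGFP-705 splicing reporter; GFP fluorescence per well restored by corrected splicing of the IVS2-705 intron in EGFP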
# How it was run: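 Read-out: total peak GFP fluorescence per well (488 nm excitation, 500-520 nm emission) by laser-scanning cytometry. Cells: HeLa EGFP-705 splicing reporter, 2 days compound exposure in Optimem/2% FCS.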
# [6] = biological target: Cytochrome P450 2C19 (Homo sapiens) (UniProt P33261); test: qHTS Assay for Inhibitors and Substrates of Cytochrome P450 2C19 (AID 899); note: nearly all actives have a fitted effect of over 60% in size; note: potency is the fitted concentration of half-maximal effect
# Sequence of Cytochrome P450 2C19 (Homo sapiens) (P33261 whole entry, looked up): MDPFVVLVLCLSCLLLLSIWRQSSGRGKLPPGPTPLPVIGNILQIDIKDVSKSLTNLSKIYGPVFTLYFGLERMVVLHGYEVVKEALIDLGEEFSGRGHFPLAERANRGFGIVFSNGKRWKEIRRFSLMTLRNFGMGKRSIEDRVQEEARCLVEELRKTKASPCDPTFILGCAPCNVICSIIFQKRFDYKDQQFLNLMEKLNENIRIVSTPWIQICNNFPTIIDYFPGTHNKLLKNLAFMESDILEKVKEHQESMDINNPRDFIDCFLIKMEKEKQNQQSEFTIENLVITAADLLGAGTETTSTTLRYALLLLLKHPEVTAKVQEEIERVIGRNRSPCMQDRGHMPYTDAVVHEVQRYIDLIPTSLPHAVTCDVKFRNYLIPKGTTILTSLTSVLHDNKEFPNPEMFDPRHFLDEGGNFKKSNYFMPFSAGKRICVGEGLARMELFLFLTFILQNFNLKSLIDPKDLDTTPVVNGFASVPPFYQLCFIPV
# How it was run: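 Signal comes from luciferase acting on luciferin released by CYP2C19-mediated hydroxylation of Luciferin-H EGE, 10uM (KM). Assay mix: 5nM enzyme, 50mM KPO4; 60 min at 37C with NADPH regeneration. Data normalized against 57uM ketoconazole.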
# [7] = NCATS anti-infectives library activity on HEK293 viability as a counter-qHTS vs the C. elegans viability qHTS (AID 1745854);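 note: HEK293 cells exposed to compounds for 24 hr before the viability read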
# How it was run: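 Cytotoxicity in human HEK293 cells is measured by ATP-dependent CellTiter-Glo luminescence following a 24 hr incubation with titrated library compounds at 37C. Top final concentration is 41.7 uM.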
# [8] = biological target: Cytochrome P450 2D6 (Homo sapiens) (UniProt P10635); test: qHTS Assay for Inhibitors and Substrates of Cytochrome P450 2D6 (AID 891); note: nearly all actives have a fitted effect of over 60% in size; note: potency is the fitted concentration of half-maximal effect;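 for activity change, negative = inhibition: luciferin methyl ether substrate demethylated by CYP2D6 with NADPH regeneration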
# Sequence of Cytochrome P450 2D6 (Homo sapiens) (P10635 whole entry, looked up): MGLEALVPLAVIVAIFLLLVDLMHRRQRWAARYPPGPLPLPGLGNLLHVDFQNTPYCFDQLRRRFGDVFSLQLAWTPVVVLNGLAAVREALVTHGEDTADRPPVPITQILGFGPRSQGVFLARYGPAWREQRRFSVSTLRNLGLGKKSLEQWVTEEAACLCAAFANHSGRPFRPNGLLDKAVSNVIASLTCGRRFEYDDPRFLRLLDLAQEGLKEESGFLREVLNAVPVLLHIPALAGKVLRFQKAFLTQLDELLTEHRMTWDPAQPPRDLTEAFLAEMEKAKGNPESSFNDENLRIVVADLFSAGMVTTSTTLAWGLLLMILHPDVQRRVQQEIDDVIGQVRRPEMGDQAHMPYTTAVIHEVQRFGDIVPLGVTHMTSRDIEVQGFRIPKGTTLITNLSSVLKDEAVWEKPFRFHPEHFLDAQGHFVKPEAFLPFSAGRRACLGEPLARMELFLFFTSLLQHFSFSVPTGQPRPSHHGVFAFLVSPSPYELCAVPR
# How it was run: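 Human CYP2D6 (5 nM) with 30 uM Luciferin-ME EGE (at Km) in 100 mM KPO4, compound preincubated 10 min, then NADPH regeneration system for 60 min at room temperature. Luciferin read by luminescence; normalized to 1.43 uM quinidine.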
# [9] = biological target: ATP-dependent 6-phosphofructokinase (Trypanosoma brucei brucei) (UniProt O15648); test: qHTS Assay to Find Inhibitors of T. brucei phosphofructokinase: hit validation (AID 492961);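 note: luminescence reports ADP formed as PFK phosphorylates fructose-6-phosphate with ATP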
# Sequence of ATP-dependent 6-phosphofructokinase (Trypanosoma brucei brucei) (O15648 whole entry, looked up): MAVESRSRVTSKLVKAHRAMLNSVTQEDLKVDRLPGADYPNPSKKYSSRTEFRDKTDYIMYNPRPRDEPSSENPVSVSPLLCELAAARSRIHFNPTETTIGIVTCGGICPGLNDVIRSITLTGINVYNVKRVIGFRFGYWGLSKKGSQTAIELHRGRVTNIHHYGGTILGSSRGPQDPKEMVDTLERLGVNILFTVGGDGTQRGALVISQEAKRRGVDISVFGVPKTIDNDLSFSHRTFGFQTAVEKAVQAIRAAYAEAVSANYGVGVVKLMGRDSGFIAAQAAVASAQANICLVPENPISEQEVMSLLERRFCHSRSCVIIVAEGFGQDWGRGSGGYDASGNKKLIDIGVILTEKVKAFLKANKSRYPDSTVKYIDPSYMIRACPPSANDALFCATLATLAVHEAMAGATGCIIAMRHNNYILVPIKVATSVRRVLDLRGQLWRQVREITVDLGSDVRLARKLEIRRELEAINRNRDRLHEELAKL
# How it was run: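 Inhibition of parasite PFK is measured as reduced ADP formation, quantified via luciferase after ATP depletion. Assay used 0.1 mM ATP, 0.5 mM F6P, 1.25 nM enzyme, 45 min incubation.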
# [10] = qHTS profiling for inhibitors of Plasmodium falciparum proliferation (AID 504749); note: nearly all actives have a fitted effect of over 60% in size; conditions: P. falciparum in erythrocytes, SYBR Green DNA, 72 h, at 12.8 µM (top of the series)
# How it was run: (§1)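 Readout was DNA-dye fluorescence from lysed cultures, ex 485/em 535 nm. Parasitized red cells had grown 72 h with compound; data scaled between 0.29 uM artemisinin and DMSO wells and corrected using vehicle-only plates.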
# [11] = test system: AS120; test: as above; conditions: P. falciparum in erythrocytes, SYBR Green DNA, 72 h; series mostly up to 28.7 µM
# How it was run: as §1
# [12] = test system: ATS189; test: as above; conditions: P. falciparum in erythrocytes, SYBR Green DNA, 72 h; series mostly up to 28.7 µM
# How it was run: as §1
# [13] = test system: CP191; test: as above; conditions: P. falciparum in erythrocytes, SYBR Green DNA, 72 h; series mostly up to 28.7 µM
# How it was run: as §1
# [14] = test system: CP192; test: as above; conditions: P. falciparum in erythrocytes, SYBR Green DNA, 72 h; series mostly up to 28.7 µM
# How it was run: as §1
# [15] = test system: CP203; test: as above; conditions: P. falciparum in erythrocytes, SYBR Green DNA, 72 h; series mostly up to 28.7 µM
# How it was run: as §1
# [16] = test system: CP291; test: as above; conditions: P. falciparum in erythrocytes, SYBR Green DNA, 72 h; series mostly up to 28.7 µM
# How it was run: as §1
# [17] = test system: DFO2036; test: as above; conditions: P. falciparum in erythrocytes, SYBR Green DNA, 72 h; series mostly up to 28.7 µM
# How it was run: as §1
# [18] = test system: PC49; test: as above; conditions: P. falciparum in erythrocytes, SYBR Green DNA, 72 h; series mostly up to 28.7 µM
# How it was run: as §1
# [19] = test system: TAB113; test: as above; conditions: P. falciparum in erythrocytes, SYBR Green DNA, 72 h; series mostly up to 28.7 µM
# How it was run: as §1
# [20] = test system: W2; test: as above; conditions: P. falciparum in erythrocytes, SYBR Green DNA, 72 h; series mostly up to 28.7 µM
# How it was run: as §1
smiles,measurement,setting,value
COCC(=O)N1CCC2(CC1)CCN(C(=O)Nc1cccc(C#N)c1)CC2,Potency,[1],inactive
COCCn1c(=O)c(CCc2ccccc2)nc2cnc(Nc3cccc(OC)c3)nc21,Potency,[1],inactive
O=c1cnc2cnc(Oc3cccc(Cl)c3)nc2n1Cc1ccc(F)cc1,Potency,[2],7.94 µM (active)
same,Potency,[1],inactive
COc1ccc(-n2c(=O)c(-c3cc(F)cc(F)c3)nc3cnc(N(C)C)nc32)cc1,Potency,[1],inactive
FC(F)(F)c1ccccc1-c1nc(N2CCOCC2)c2ccccc2n1,activation,[3],9.18%
same,Potency,[1],inactive
O=C(c1cccc(F)c1)N1CCC2(CC1)CN(c1cccc(-c3ccccc3)c1)C2,Potency,[1],inactive
COc1cc(O)c2c(=O)cc(C)oc2c1CC=C(C)C,outcome,[4],inactive
same,outcome,[5],inactive
same,Potency,[1],inactive
Cc1cccc(CNc2nc(-c3ccc4c(c3)OCO4)nc3ccccc23)c1,Potency,[6],3.16 µM (active)
same,activation,[3],6.93%
same,Potency,[1],inactive
COc1cccc(Cn2c(=O)c(-c3cn(C)c4ccccc34)nc3cnc(N4CCNCC4)nc32)c1,Potency,[1],inactive
O=C(c1cnccn1)N1CCC[C@@]2(CCN(C(c3ccccc3)c3ccccc3)C2)C1,Potency,[1],inactive
COCC(=O)N1CCC2(CC1)CN(c1ccccn1)C2,Potency,[1],inactive
COCCNc1ncncc1-c1c(C)noc1C,"activity change, negative = inhibition",[2],23.1% [at 2.29 µM]
CC(C)=CCC1=C(O)c2ccccc2C(=O)C1=O,outcome,[4],inactive
same,outcome,[5],inactive
same,Potency,[7],inactive
Cn1cc(-c2nc3cnc(N4CCNCC4)nc3n(C)c2=O)c2ccccc21,Potency,[2],7.94 µM (active)
COc1ccccc1CNc1ccnc(-c2ccc3c(c2)OCO3)n1,Potency,[8],0.794 µM (active)
same,Potency,[6],3.16 µM (active)
same,outcome,[4],inactive
same,outcome,[5],inactive
O=c1c(-c2cc(F)cc(F)c2)nc2cnc(N3CCNCC3)nc2n1Cc1cccs1,Potency,[2],3.98 µM (active)
COCCn1c(=O)c(C)nc2cnc(N3CCN(C)CC3)nc21,Potency,[2],inactive
CN(C)c1ncc2nc(-c3cccc(C#N)c3)c(=O)n(CCC#N)c2n1,Potency,[2],inactive
N#Cc1cccc(-c2nc3cnc(Oc4cccc(Cl)c4)nc3n(C3CC3)c2=O)c1,Potency,[2],3.16 µM (active)
COc1ccccc1-c1cc(NCc2cccc(C)c2)ncn1,Potency,[6],3.98 µM (active)
same,Potency,[1],inactive
Cc1noc(C)c1-c1cc(NC2CCNCC2)ncn1,"activity change, negative = inhibition",[2],23.1% [at 2.29 µM]
same,Potency,[6],inactive
CN(C)c1ncc2nc(-c3cccs3)c(=O)n(CCC#N)c2n1,Potency,[1],inactive
O=C(c1cc(C(F)(F)F)cc(C(F)(F)F)c1)N1CCC2(CCCN(Cc3nccs3)C2)CC1,Potency,[6],inactive
Oc1ccc(/C=C\c2cc(O)cc(O)c2)cc1,outcome,[4],inactive
same,outcome,[5],inactive
same,outcome,[9],inactive
same,"activity, negative = inhibition",[10]; parasite line A,3.83%
same,"activity, negative = inhibition",[10]; parasite line B,-0.952%
same,Potency,[11],inactive
same,Potency,[12],inactive
same,Potency,[13],inactive
same,Potency,[14],inactive
same,Potency,[15],inactive
same,Potency,[16],inactive
same,Potency,[17],inactive
same,Potency,[18],inactive
same,Potency,[19],inactive
same,Potency,[20],inactive
COCCn1c(=O)c(-c2cccs2)nc2cnc(N(C)C)nc21,Potency,[1],inactive
CN(C)Cc1ccccc1-c1nc(N(C)C)c2ccccc2n1,Potency,[8],2.51 µM (active)
CCNc1ncc2ncc(=O)n(C3CC3)c2n1,Potency,[2],inactive
FC(F)(F)c1ccccc1-c1nccc(NCc2cccs2)n1,Potency,[6],2 µM (active)
COc1ccc(-c2nc3cnc(N4CCOCC4)nc3n(C[C@H]3CCCO3)c2=O)cc1,Potency,[2],inactive
CN1CCN(c2ncnc3ccc(-c4ccc5c(c4)OCO5)cc23)CC1,Potency,[8],0.251 µM (active)
COc1ccc(CNc2ccnc(-c3ccc4c(c3)OCO4)n2)c(OC)c1,Potency,[6],2.51 µM (active)
COc1ccc(-n2c(=O)c(-c3cccs3)nc3cnc(N(C)C)nc32)cc1,Potency,[2],inactive
same,Potency,[8],inactive
same,Potency,[6],inactive
Cc1nc2cnc(N(C)C)nc2n(C2CC2)c1=O,activation,[3],9.86%
Cc1noc(C)c1-c1cncnc1N(C)Cc1ccco1,Potency,[6],2.51 µM (active)
O=c1c(CCc2ccccc2)nc2cncnc2n1Cc1ccc(F)cc1,Potency,[2],7.94 µM (active)
same,Potency,[6],6.31 µM (active)
Cc1nc2cncnc2n(Cc2ccccc2)c1=O,Potency,[6],0.158 µM (active)
COCCn1c(=O)cnc2cnc(Oc3ccccc3)nc21,activation,[3],10.1%
Cn1cc(-c2nc3cnc(N4CCOCC4)nc3n(C3CC3)c2=O)c2ccccc21,Potency,[6],inactive
CN1CCN(c2ncc3nc(CCc4ccccc4)c(=O)n(C4CC4)c3n2)CC1,activation,[3],-5.15%
CNc1cc(-c2ccccc2C(F)(F)F)ncn1,activation,[3],17.1%
Cn1c(=O)c(-c2cccs2)nc2cnc(N3CCOCC3)nc21,activation,[3],11.8%
CN1CCN(c2ncc3nc(-c4cc(F)cc(F)c4)c(=O)n(C)c3n2)CC1,Potency,[2],inactive
COc1ccc(Oc2ncc3nc(C)c(=O)n(C[C@H]4CCCO4)c3n2)cc1,activation,[3],-5.29%
